Assay outcomes as filed in PubChem BioAssay.
Rows were chosen to be rich in hits. Some 2.4% of all compounds tested hit in one or more screens of this group.
MLLE-PAM2 inh: inhibitors of microRNA-mediated deadenylation, human PABP1 MLLE binding; P11940; GST-MLLE / FITC-PAM2 fluorescence polarization; inhibition, % at 20 µM; 0.36% of 360,000 active; in the data active = inhibition above about 35%, passing the limit was not always enough
PABP FP inh: PABP-poly(A) binding inhibition; P11940; PABP-poly(A) RNA binding, fluorescence polarization; calls only at 35 µM; 1% of 290,000 active; AID 2014;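 note: calls also rest on retests at 20 µM and on dose response follow-up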
HMGR II inh: blocks class II HMG-CoA reductase of Enterococcus faecalis | purified E. faecalis HMGR, NADPH absorbance 340 nm kinetic | inhibition, % at 10 µM | 0.41% of 190,000 active;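 active = inhibition above a set limit, the median over all tested compounds plus 3 SD, cut at about 9.5% in these data; inconclusive = no clear call, values can overlap the other calls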;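 note: enzyme runs in reverse so mevalonate oxidation gives rising NADPH absorbance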
PHOSPHO1 block: PHOSPHO1 (human) inhibition; 1.1% of 290,000 active; Q8TCT1; recombinant PHOSPHO1, absorbance phosphatase assay; inhibition, % at 13.3 µM; in the data active = inhibition above about 60%
Target sequence (Q8TCT1 whole entry, looked up): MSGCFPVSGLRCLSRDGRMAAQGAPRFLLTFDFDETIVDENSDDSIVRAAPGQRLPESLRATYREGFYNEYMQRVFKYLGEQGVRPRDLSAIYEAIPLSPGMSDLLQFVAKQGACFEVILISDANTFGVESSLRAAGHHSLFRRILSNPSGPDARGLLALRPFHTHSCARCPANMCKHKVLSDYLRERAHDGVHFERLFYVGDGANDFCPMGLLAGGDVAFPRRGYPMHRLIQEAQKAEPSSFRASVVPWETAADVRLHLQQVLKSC
eIF4H FP inh: inhibitors of RNA binding by human eIF4H. eIF4H fluorescence polarization binding assay. inhibition, % at 35 µM. 0.94% of 290,000 active. Q15056;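 note: calls also rest on retests at 20 µM and on dose response follow-up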
Numbers stand for hits; – = inactive; ? = inconclusive; · = no result shown; + = active, no number. Unless noted, the rule behind the calls is not given here.

SMILES	MLLE-PAM2 inh	PABP FP inh	HMGR II inh	PHOSPHO1 block	eIF4H FP inh
Cc1sc2ncnc(Nc3ccc(N4CCOCC4)cc3)c2c1-c1ccccc1	–	+	–	–	?
CC1Cc2ccccc2N1C(=O)CCS(=O)(=O)c1ccc2c(c1)NC(=O)CS2 (configuration not stated)	–	+	·	–	–
O=C(O)c1ccccc1SC1CC(=O)N(c2cccc3ccccc23)C1=O (configuration not stated)	40	–	·	–	–
NCC(O)CN(c1ccccc1)c1ccccc1 (configuration not stated)	–	–	–	–	–
Cc1cc(C(=O)CSc2nncs2)c(C)n1-c1c(C)n(C)n(-c2ccccc2)c1=O	–	–	–	–	–
O=C(O)Cc1c[nH]c2ccccc12	–	·	·	·	·
CC1CN(C(=O)CSc2nnc(-c3ccncc3)n2-c2ccccc2)CC(C)O1 (configuration not stated)	–	–	–	–	–
CCOC(=O)C(C)N1C(=O)S/C(=C\c2ccc(-c3ccccc3C(=O)O)o2)C1=O (configuration not stated)	–	+	·	–	101
COc1ccc(C(=O)Nc2ccc3nc4n(c(=O)c3c2)CCCCC4)cc1OC	–	·	·	·	·
Cc1ccccc1-c1cc2nc(Oc3ccc4c(c3)OCO4)n(C)c(=O)c2s1	–	·	·	·	·
Cc1ccc(Cl)cc1N1C(=O)CC(Sc2ncccn2)C1=O (configuration not stated)	42	–	·	–	–
CN(C)CCNC(=O)COc1ccc(C23CC4CC(CC(C4)C2)C3)cc1	–	–	–	66	–
COc1ccc(OC)c(Cc2nnc(CCC(=O)NCc3ccsc3)o2)c1	–	–	9.7	–	–
COC(=O)c1ccccc1SC1CC(=O)N(c2ccccc2)C1=O (configuration not stated)	–	–	–	–	–
CC(C)CC(NC(N)=O)C(=O)NCCc1ccc(Cl)cc1 (configuration not stated)	–	–	–	–	–
Fc1ccccc1-c1cc2ccccc2cn1	–	·	·	·	·
CC(=O)Nc1nnc(C2=COCCO2)o1	–	?	10	–	–
CCCC(=O)NCCc1nc2cc([N+](=O)[O-])ccc2n1C	–	–	–	–	–
COc1ccc(CNC(=O)C2CCCN2S(=O)(=O)c2ccc(Cl)cc2)cc1 (configuration not stated)	–	–	17.9	–	–
Cc1ccc(C(=O)NC(=S)Nc2cccc(-c3nc4ccccc4s3)c2)cc1	41	–	10	–	–
CCN(CC)S(=O)(=O)c1cccc(-c2n[nH]c(=S)n2/N=C/c2ccc(OC(F)F)cc2)c1	–	–	–	–	–
COc1cccc(NC(=O)/C=C/c2ccco2)c1	–	–	–	–	–
CSC1=N/C(=C\c2cccc(F)c2)C(=O)S1	–	–	–	67	–
CCN(CC)c1ccc2nc3ccccc3[n+](CC)c2c1	–	+	·	–	–
C=CCOc1c(Br)cc(CNc2nccs2)cc1OC	–	–	14	–	–
SMILES	MLLE-PAM2 inh	PABP FP inh	HMGR II inh	PHOSPHO1 block	eIF4H FP inh
Cc1ccc2nc(NCc3ccccc3)c(C=NCc3cccnc3)c(=O)n2c1	–	–	·	–	–
Cc1ccc(C(=O)Nc2nc(C)c(C(=O)N(C)C)s2)o1	–	–	·	–	–
CCOC1=C2CN(S(=O)(=O)c3ccc(C)cc3)[C@H](c3ccccc3)C[C@@H]2N(S(=O)(=O)c2ccc(Br)cc2)[C@H](c2ccccc2)C1	–	·	·	·	·
CC(=O)N1CCN(C(=S)c2ccc(-c3ccc(Cl)cc3)o2)CC1	–	–	–	74	–
O=C(O)CCc1ccc(-c2cccs2)n1CCC(=O)O	–	+	–	–	49
Cc1sc2ncnc(Nc3ccccc3)c2c1C	–	–	–	–	–
Cc1nn(C)cc1S(=O)(=O)Nc1ccccc1Br	–	–	·	·	–
CC1=NN(c2ccccc2)C(=O)C1C(=O)c1ccccc1 (configuration not stated)	–	–	–	–	–
Cc1ccc(OCC(O)CN2C(=O)NC(C)(C)C2=O)cc1 (configuration not stated)	–	–	14	–	–
COCCNC(=O)C/C(C)=N/NC(=O)C(=O)NC1CCCCC1	–	–	–	–	–
Cc1cc(C(=O)CSc2nn3c(=O)c(C(C)(C)C)nnc3s2)c(C)n1C	–	+	–	–	38
COC(=O)C1=NN(c2ccc(C)cc2)C2(S1)SC(C(C)=O)=C(C)N2c1ccccc1 (configuration not stated)	–	–	–	64	–
Cc1n[nH]c(=S)n(NC(=O)/C=C/C(=O)Nn2c(=S)[nH]nc(C)c2=O)c1=O	–	+	–	–	92
O=C(c1nc2ccccn2c1CN1CCCC(OCc2ccccc2)C1)N1CCCC1 (configuration not stated)	–	–	–	–	–
COc1ccc(C(=O)NC(C)c2ccc(-n3ccnc3)cc2)cc1S(=O)(=O)N1CCOCC1 (configuration not stated)	–	·	·	·	·
Cc1c(C(=O)N2C[C@@H](C)O[C@@H](C)C2)oc2c(F)cccc12	–	–	·	–	–
CCC(OC(=O)CC1Sc2ccccc2NC1=O)C(=O)NCC1CCCO1 (configuration not stated)	40	–	–	–	–
O=C(c1ccco1)N1CCc2[nH]nc(-c3ccccc3)c2C1	–	–	·	–	–
O=C1N/C(=C/c2ccco2)C(=O)N1Cc1ccccc1F	–	+	–	–	95.6
CCC(=O)/C=C1/Sc2ccc(OC)cc2N1CC	–	–	–	–	–
O=C(Nc1ccc(NC(=S)NC(=O)c2ccco2)cc1)c1ccccc1	–	–	·	–	–
CC1=C(C#N)c2nc(N)c(C#N)c(C)c2/C1=C\c1ccc(OCC(=O)O)c(Cl)c1	–	–	·	71.4	–
CN1C(=O)N(C)C2(c3ccccc3)Nn3c(s/c(=C/c4ccco4)c3=O)=NC12c1ccccc1 (configuration not stated)	–	+	–	–	–
CC(Oc1ccc2c(-c3ccccc3)cc(=O)oc2c1)C(=O)NCCCn1ccnc1 (configuration not stated)	–	–	·	–	–
CC(C)(C)OC(=O)CN1C(=O)S/C(=C\c2ccc(-c3cccc(C(=O)O)c3)o2)C1=O	·	–	·	–	65
SMILES	MLLE-PAM2 inh	PABP FP inh	HMGR II inh	PHOSPHO1 block	eIF4H FP inh
COC(=O)Nc1ccc(SCC(=O)c2cccc([N+](=O)[O-])c2)cc1	42	–	·	–	–
O=C1NN(CCO)C(=S)Nc2ccccc21	35.8	·	·	·	·
O=C(CSc1nc(=O)n(CCCN2CCOCC2)c2c1CCCC2)Nc1cccc(Cl)c1	–	·	·	·	·
Cc1ccc(C)c(N(C)S(=O)(=O)c2ccc3c(c2)oc(=O)n3C)c1	–	–	·	–	–
CC(=O)c1ccc(OCCCC(=O)NC2=NCCS2)cc1	39.0	–	–	–	–
CN(C)C(=O)c1cccc(-c2cccc3nccn23)c1	–	·	·	·	·
O=C(COC(=O)CCC(=O)c1cccs1)Nc1cccc(F)c1	–	·	·	·	·
